From PubChem BioAssay AID686979 (National Center for Advancing Translational Sciences (NCATS), 2013)
Out of some 420,000 compounds screened, about 50,000 (12%) were called active. Roughly 26% stayed inconclusive and do not appear here. Calls come from the whole dose curve; as a rule, active = well fitted inhibition curve with a large enough effect; inconclusive = small, poorly fitted or top-dose-only effect; inactive = flat fitted curve, though single readings scatter. Shown is part of a subset that was picked to be rich in actives.

Assay: qHTS for Inhibitors of human tyrosyl-DNA phosphodiesterase 1 (TDP1): qHTS in cells in presence of CPT; note: nearly all actives have a fitted effect of over 55% in size
Settings: chicken DT40 Tdp1-/-;hTDP1 cells + 20 nM CPT, ATP luminescence, 48 h; series mostly up to 46.2 µM; activity change, negative = growth inhibition: at the top concentration
How it was run: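 Chicken DT40 Tdp1-/- cells complemented with human TDP1, 400 cells/well, exposed to compounds plus 20 nM camptothecin for at least 48 h at 37 C; viability read as ATP content by CellTiter-Glo luminescence.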
% is set by controls: 0 for no effect and ±100 for the full control effect; potency is the fitted concentration of half-maximal effect.

Compound | activity change, negative = growth inhibition | Potency
O=C(N/N=C/c1cccc(OC(=O)c2ccc([N+](=O)[O-])cc2)c1)c1cccnc1 | 10.5% (inactive) | –
Cc1ccc(OCC(=O)Nc2ccc3oc(=O)ccc3c2)cc1C | -0.987% (inactive) | –
Nc1ccccc1SCc1cc([N+](=O)[O-])cc2c1OCOC2 | -9.92% (inactive) | –
NC(=O)CSc1oc(-c2cccs2)nc1S(=O)(=O)c1ccccc1 | 6.63% (inactive) | –
COc1ccc(CCNC(=O)C(=O)NCc2ccccc2C)cc1OC | 10.3% (inactive) | –
COc1ccccc1-n1cnc2cc(NS(=O)(=O)c3ccccc3)ccc21 | -23.5% (inactive) | –
O=C(Cn1c[n+](CC(=O)c2ccc([N+](=O)[O-])cc2)cn1)c1ccc([N+](=O)[O-])cc1 | – | 16.4 µM (active)
Cc1ccc(Cl)c(NC(=O)CN(C)CC(=O)Nc2ccc(F)c(F)c2F)c1Cl | -27.2% (inactive) | –
FC(F)(F)c1ccccc1-c1nc(-n2ccnc2)c2ccccc2n1 | 5.11% (inactive) | –
O=S(=O)(c1cccc(-c2cn3ccccc3n2)c1)N1CCCC1 | -20.9% (inactive) | –
Cc1cc[n+](C2CCCCC2)cc1 | – | 15.8 µM (active)
CC(C)C1CC2=C(C(=O)OC(C)(C)O2)C(c2ccc(F)cc2)O1 (stereo not given) | 4.47% (inactive) | –
Cc1ccc(/C=C2\CCn3c2nc2cc(C(=O)O)ccc2c3=O)c(C)c1 | -6.72% (inactive) | –
CC1=NN(C(N)=S)C(=O)C1N=Nc1cc(Cl)ccc1Cl (stereo not given) | -94.3% (inactive) | –
COc1cccc(/C=C2/SC(=S)N(CC(=O)NC3C=CS(=O)(=O)C3)C2=O)c1 (stereo not given) | -24.6% (inactive) | –
O=C(NCc1ccccc1Cl)C1CCCN1S(=O)(=O)c1ccc(F)cc1 (stereo not given) | -27.9% (inactive) | –
O=C(O)c1ccc2c(c1)C(=O)N(c1ccc(/C=C/C(=O)c3ccccc3)cc1)C2=O | 11.4% (inactive) | –
O=C(CCS(=O)(=O)c1ccccc1)N(Cc1cccnc1)c1nc2c(F)cccc2s1 | – | 3.66 µM (active)
COc1cccc(NC(=O)C2(C)CCN2Cc2ccccc2Cl)c1 (stereo not given) | – | 25.9 µM (active)
O=C(CCNC(=O)c1ccccc1Cl)NN=Cc1ccco1 | 3.9% (inactive) | –
COCCNC(=O)c1ccc2c(c1)N=C(C)c1cc(C)ccc1S2 | – | 0.517 µM (active)
CN1c2ccc([N+](=O)[O-])cc2C(C)(C)C12C=Cc1cc(C(=O)O)ccc1O2 (stereo not given) | 1.71% (inactive) | –
O=C(O)c1cccc(S(=O)(=O)Nc2ccc(O)cc2Sc2nc3ccccc3s2)c1 | 23.1% (inactive) | –
Cc1cc(C)c[n+](-c2nc3ccccc3nc2[N-]S(=O)(=O)c2cccs2)c1 | 5.23% (inactive) | –
CCOc1ccc(NC(=O)CCNC(=O)c2ccc(Br)cc2)cc1 | -9.36% (inactive) | –

Compound | activity change, negative = growth inhibition | Potency
COc1ccc(C(=O)NCC2CCCCC2)cc1S(=O)(=O)N1CCCC1 | 3.05% (inactive) | –
Cc1ccn(CC(=O)N2N=C(C(F)F)CC2(O)C(F)F)n1 (stereo not given) | -25.3% (inactive) | –
C[C@H](CO)N1C[C@H](C)[C@@H](CN(C)S(=O)(=O)c2ccc(F)cc2)OCc2cnnn2CCCC1=O | -11.4% (inactive) | –
CCC/C=C(\CCC)C(NC(=O)Cc1ccccc1)c1ccc(C(=O)OC)cc1 (stereo not given) | – | 18.4 µM (active)
CCC(C)NC(=O)/C=C/c1ccc(S(=O)(=O)NCc2ccco2)cc1 (stereo not given) | 0.277% (inactive) | –
CCOc1ncccc1C(=O)OCC(=O)c1c[nH]c2ccccc12 | -25.7% (inactive) | –
O=C(NNC(=S)NCCCN1CCOCC1)c1ccncc1 | 3.15% (inactive) | –
Cc1cc(Cl)c2oc(C(=O)N3CCC(O)(c4ccccc4)CC3)c(C)c2c1 | -22.6% (inactive) | –
CN(C)C(=O)c1cccc(-c2cnc3c(NC=O)cc(-c4ccc(F)cc4)cn23)c1 | – | 6.51 µM (active)
Cc1ccccc1C1=NC(C(F)(F)F)(C(F)(F)F)c2c(n(-c3ccc(F)cc3)c(=O)[nH]c2=O)N1 | – | 18.4 µM (active)
COc1ccc(N2CCN(c3ccc([N+](=O)[O-])cc3Cl)CC2)cc1 | -8.72% (inactive) | –
O=C(CN1CCN(c2ccccc2)CC1)Nc1ccc(F)cc1 | 4.73% (inactive) | –
Cc1ccc(NS(=O)(=O)c2ccc(F)cc2)nc1 | -7.37% (inactive) | –
O=C(Nc1cc(S(=O)(=O)N2CCOCC2)ccc1OCC(F)(F)F)c1ccc(N2CCCC2=O)cc1 | -16% (inactive) | –
NC(=O)C1CCN(C(=O)c2cc(S(=O)(=O)N3CCN(c4ccccc4)CC3)ccc2Cl)CC1 | – | 10.3 µM (active)
CCC(=O)N1CCCC1(C)C(=O)Nc1ccc2c(c1)CCN2C(C)=O (stereo not given) | 2.65% (inactive) | –
COCCNC(=O)COc1ccc(N(C)S(=O)(=O)c2ccc3ccccc3c2)cc1 | -15.1% (inactive) | –
CCCNC(=O)COc1coc(CN2CCN(Cc3ccccc3)CC2)cc1=O | -4.86% (inactive) | –
CC(=O)c1ccc(NC(=O)C(C)NCc2ccc(Cl)cc2)cc1 (stereo not given) | -18.7% (inactive) | –
CN(c1ccc(C(=O)NCCC2=CCCCC2)cc1)S(C)(=O)=O | -18.6% (inactive) | –
COCC1CCN(C(=O)C2CCC(=O)N(Cc3cccc(C(F)(F)F)c3)C2)CC1 (stereo not given) | -9.13% (inactive) | –
CCOc1cc(N2CCOCC2)c(OCC)cc1NC(=O)COc1cccc2cccnc12 | – | 10.3 µM (active)
Cc1ccc(C(=O)NC(C)c2ccccc2)cc1Br (stereo not given) | -16.3% (inactive) | –
CCN(C[C@H]1N[C@@](CC)(C(=O)OC)[C@H]2C(=O)N(Cc3ccccc3)C(=O)[C@@H]12)S(=O)(=O)c1ccccc1 | -24% (inactive) | –
O=C1/C(=C\c2ccc(O)cc2)CCC1CNc1ccc(Cl)cc1 (stereo not given) | – | 4.61 µM (active)

Compound | activity change, negative = growth inhibition | Potency
Cc1ccc(OCc2nc3ccccc3n2C)cc1 | -29.2% (inactive) | –
O=C(c1ccco1)N1CCN(C(=S)Nc2cc(F)cc(F)c2)CC1 | -16.4% (inactive) | –
Cc1ccc(S(=O)(=O)NC2CCCCCC2)cc1 | -0.605% (inactive) | –
CCN1CCC(O)(/C=C/c2ccc(C)cc2)C(C(=O)/C=C/c2ccc(C)cc2)C1 (stereo not given) | – | 3.66 µM (active)
CCCC(CNC(=O)COC(=O)C1=NNC(=O)CC1)c1ccc(Cl)cc1Cl (stereo not given) | 1.78% (inactive) | –
O=C(CSc1ccccc1)Nc1cc(Cl)ccc1Oc1ccccc1 | -9.91% (inactive) | –
Cc1nnc(SCc2cc(=O)c3cc(F)ccc3[nH]2)n1C | 10% (inactive) | –
Cc1nn(C(=O)c2ccoc2C)c(N)c1-c1ccccc1 | -9.59% (inactive) | –
Cc1ccc(OCCCC(=O)Nc2ccc(N3CCOCC3)cc2)cc1 | -17.8% (inactive) | –
O=C(NCc1ccco1)c1ccc(CS(=O)(=O)Cc2ccc(F)cc2)o1 | -9.49% (inactive) | –
Cc1cc(NC(=O)COc2ccc([N+](=O)[O-])cc2)no1 | 1% (inactive) | –
Cc1ccc(-c2noc(CNC(=O)c3ccoc3C)n2)cc1 | -25.3% (inactive) | –
CC(C)c1ccc(C(=O)OC2CCOC2=O)cc1 (stereo not given) | -0.715% (inactive) | –
O=C(COc1ccc2oc3c(c2c1)CCCC3)Nc1ccccn1 | -1.19% (inactive) | –
CCC(C(=O)Nc1c(C)cccc1C)n1c(-c2cc(C)cs2)nc2ccccc21 (stereo not given) | 0.528% (inactive) | –
O=C(COc1ccc2c3c(c(=O)oc2c1)CCCC3)NCC(O)c1ccccc1 (stereo not given) | – | 20.6 µM (active)
O=C(C(=O)N1CCOc2ccc(CN3CCN(Cc4ccccn4)CC3)cc2C1)c1ccccc1 | 6.37% [at 9.04 µM] (inactive) | –
Cc1ccc(C(=O)Nc2ccc3c(c2)OCCO3)cc1S(=O)(=O)N1CCOCC1 | -6.96% (inactive) | –
COc1cc(C(CCN2CCN(c3ccccc3)CC2)c2c(OC)cc(OC)c3ccc(=O)oc23)cc(OC)c1OC (stereo not given) | – | 23.1 µM (active)
C=CCN1C=C(C(=O)c2ccccc2)C(=O)CC1 | 11.1% (inactive) | –
CCC(NC(=O)C1CCCC1)c1ccc(C)cc1 (stereo not given) | -15.1% (inactive) | –
CC(C)N(C(=O)Cn1cc(SCC(=O)N2CCCC2)c2ccccc21)C(C)C | 10.2% (inactive) | –
Cc1nc2cnc(Nc3ccccc3)nc2n(C[C@H]2CCCO2)c1=O | 5.94% (inactive) | –
CCc1nnc(NS(=O)(=O)c2ccc(NC(=O)c3cccc(OC(F)(F)C(F)F)c3)cc2)s1 | 6.34% (inactive) | –
COCC1CCN(C(=O)C2CCC(=O)N(CC3CCCCC3)C2)CC1 (stereo not given) | 5.32% (inactive) | –

Compound | activity change, negative = growth inhibition | Potency
Cc1nc2ccccc2c(=O)n1Cc1ccc([N+](=O)[O-])cc1 | -21.5% (inactive) | –
Cc1cccc(C(=O)Nc2ccc(CC(=O)O)cc2)c1 | -0.617% (inactive) | –
O=C(NNC1=C(C(=O)C(F)(F)F)CCC1)c1ccncc1 | – | 1.64 µM (active)
O=C(NCc1ccccc1Cl)C1CCC(CNc2c(N3CCCCC3)c(=O)c2=O)CC1 (stereo not given) | -0.925% (inactive) | –
COc1cccc(NC(=O)C(C)Oc2ccccc2)c1 (stereo not given) | -5.7% (inactive) | –
Cc1ccc(NC(=O)[C@H](Cc2ccccc2)NC(=O)CC[C@H]2O[C@@H](n3ccc(=O)[nH]c3=O)[C@H](O)[C@@H]2O)cc1C | -6.82% (inactive) | –
CCCC(=O)Nc1nnc(-c2ccccc2)o1 | 0.251% (inactive) | –
CCCS(=O)(=O)N1CCC(n2c(C(F)(F)F)nc3cccnc32)CC1 | – | 3.66 µM (active)
COc1ccc(Cn2c(=O)c3oc4ccccc4c3n(CC(=O)Nc3ccc(F)cc3F)c2=O)cc1 | -12.6% (inactive) | –
Cc1cc(C)cc(NC(=O)CCS(=O)(=O)c2cc3c4c(c2)CCN4C(=O)CC3)c1 | -13% (inactive) | –
Cc1ccc(NC(=O)c2cnc(SCC(=O)NCC3CCCO3)n(C)c2=O)cc1 (stereo not given) | – | 11.6 µM (active)
CC1=NNC(=O)C1CC(=O)N/N=C/c1ccncc1 (stereo not given) | 1.34% (inactive) | –
CC(C)c1cc(C(=O)N/N=C/C(Br)=C/c2ccccc2)n[nH]1 | – | 2.31 µM (active)
CCCS(=O)(=O)Nc1ccc(-c2cn3c(n2)SCC3)cc1 | -0.742% (inactive) | –
C[C@]12c3[nH]c4ccc(Cl)cc4c3CCN1C(=O)[C@@H](CC(=O)NCCCn1ccnc1)C[C@@H]2C(=O)N1CCOCC1 | -15.4% (inactive) | –
Cc1c[n+]([O-])ccc1[N+](=O)[O-] | -29.1% (inactive) | –
Cc1ccc(-c2cnc(C(O)c3cccc(C)c3C)[nH]2)cc1 (stereo not given) | -25.5% (inactive) | –
CC(=O)c1ccc(N2CCN(C(=O)CCc3ccccc3)CC2)cc1 | -20.4% (inactive) | –
COc1ccc(C(=O)Nc2c(Cl)cc(Cl)cc2C(=O)N2CCC(C)CC2)cc1 | -13.5% (inactive) | –
Cc1ccc(CCN2CC(C(=O)NCCc3ccccc3)CC2=O)cc1 (stereo not given) | -10.1% (inactive) | –
CCOc1cc2c(Cl)ncnc2c(OCC)c1OCC | 1.52% (inactive) | –
O=C(NCCN1CCOCC1)c1cc(Sc2cccc(Cl)c2)nc2ccccc12 | -34% (inactive) | –
Cc1ccc(OCC(=O)NCCCNC(=O)c2ccco2)cc1C | 11% (inactive) | –
CC(Sc1nnc(COc2ccccc2)n1-c1ccccc1)C(=O)O (stereo not given) | -7.31% (inactive) | –
COc1ccc(CCNC(=O)C(=O)NCC2CCNCC2)cc1OC | 2.42% (inactive) | –
